The panel holds about 83,000 compounds, 20% with a hit somewhere; the sample as a whole holds those more often.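 Cells were grown in 96-well plates and exposed to the test compound at a single concentration for 48 hours; results are reported as percent growth, with values below 10 considered active.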 Activity calls are given as the source filed them.
How the values were obtained:
Assay in all cases: NCI-60 one-dose screen, 48 h (100 = growth as untreated, 0 = no growth, -100 = all killed)
Conditions in all cases: 10 µM unless noted
NCI-H23 lung = tested on: NCI-H23 lung
NCI-H322M lung = tested on: NCI-H322M lung
HOP-62 NSCLC = tested on: HOP-62 NSCLC
NCI-H460 lung = tested on: NCI-H460 lung
HOP-92 NSCLC = tested on: HOP-92 NSCLC
NCI-H522 lung = tested on: NCI-H522 lung
A549/ATCC NSCLC = tested on: A549/ATCC NSCLC
786-0 renal = tested on: 786-0 renal
COLO 205 colon = tested on: COLO 205 colon
DU-145 prostate = tested on: DU-145 prostate
K-562 leukemia = tested on: K-562 leukemia
MALME-3M melanoma = tested on: MALME-3M melanoma
MDA-MB-231 breast = tested on: MDA-MB-231 breast
RXF 393 renal = tested on: RXF 393 renal
SF-268 CNS = tested on: SF-268 CNS
SF-295 CNS = tested on: SF-295 CNS
SF-539 CNS = tested on: SF-539 CNS
UACC-257 melanoma = tested on: UACC-257 melanoma
M14 melanoma = tested on: M14 melanoma
HCT-15 colon = tested on: HCT-15 colon

| Compound | growth (NCI-H23 lung) | growth (NCI-H322M lung) | growth (HOP-62 NSCLC) | growth (NCI-H460 lung) | growth (HOP-92 NSCLC) | growth (NCI-H522 lung) | growth (A549/ATCC NSCLC) | growth (786-0 renal) | growth (COLO 205 colon) | growth (DU-145 prostate) | growth (K-562 leukemia) | growth (MALME-3M melanoma) | growth (MDA-MB-231 breast) | growth (RXF 393 renal) | growth (SF-268 CNS) | growth (SF-295 CNS) | growth (SF-539 CNS) | growth (UACC-257 melanoma) | growth (M14 melanoma) | growth (HCT-15 colon) |
| --- | --- | --- | --- | --- | --- | --- | --- | --- | --- | --- | --- | --- | --- | --- | --- | --- | --- | --- | --- | --- |
| Clc1ccc(COc2ccc(Nc3ncnc4onc(-c5ccccc5)c34)cc2)cc1 | 87.1% (inactive) | 82.8% (inactive) | 91.2% (inactive) | 61% (inactive) | 82.9% (inactive) | 71.3% (inactive) | 82.8% (inactive) | 90.7% (inactive) | 93.5% (inactive) | 72.7% (inactive) | 89.9% (inactive) | 92.7% (inactive) | 76.5% (inactive) | 95.5% (inactive) | 89.2% (inactive) | 93.7% (inactive) | 97% (inactive) | 85.6% (inactive) | 76% (inactive) | 84.2% (inactive) |
| O=C(Nc1ccc(I)cc1F)c1cc(F)ccc1O | -2.66% (active) | 4.87% (active) | -16.6% (active) | 1.95% (active) | -9.55% (active) | -15.8% (active) | 6.45% (active) | -0.577% (active) | 25.1% (inactive) | 15.1% (inactive) | 6.93% (active) | -31.4% (active) | -23.7% (active) | -2.46% (active) | 8.56% (active) | -68.5% (active) | 1.28% (active) | -17.3% (active) | -14.5% (active) | 0.237% (active) |
| CC(=Nc1ccccc1)C1=C(O)C(Cc2ccc(F)cc2)NC1=O (stereo not given) | 30.7% (inactive) | 37.5% (inactive) | 42.7% (inactive) | 13.4% (inactive) | 72.4% (inactive) | -9.06% (active) | 35.9% (inactive) | 48.2% (inactive) | -52.1% (active) | 8.32% (active) | 12.3% (inactive) | 24.2% (inactive) | 69.7% (inactive) | 15.2% (inactive) | 54.9% (inactive) | 8.24% (active) | 18.7% (inactive) | 38.8% (inactive) | 12.8% (inactive) | 23.3% (inactive) |
| Brc1ccc(Oc2ccc(Nc3ncnc4onc(-c5ccccc5)c34)cc2)cc1 | 94.3% (inactive) | 110% (inactive) | 99.8% (inactive) | 103% (inactive) | 110% (inactive) | 97.8% (inactive) | 95.5% (inactive) | 98.5% (inactive) | 112% (inactive) | 102% (inactive) | 92.4% (inactive) | 103% (inactive) | 98.3% (inactive) | 103% (inactive) | 96.7% (inactive) | 92.2% (inactive) | 96.2% (inactive) | 98% (inactive) | 98.3% (inactive) | 103% (inactive) |
| O=C(Nc1ccc(N2CCNCC2)cc1)c1[nH]ncc1Nc1cc(C2CC2)ncn1 | 44.3% (inactive) | 37.6% (inactive) | 66.4% (inactive) | 38.9% (inactive) | 78.1% (inactive) | 25.2% (inactive) | 33.2% (inactive) | 56.7% (inactive) | 24% (inactive) | 70.6% (inactive) | 24.2% (inactive) | 61.5% (inactive) | 81.1% (inactive) | 46.5% (inactive) | 60% (inactive) | 76.9% (inactive) | 46.1% (inactive) | 75.9% (inactive) | 45.3% (inactive) | 35.6% (inactive) |
| CN1C(=O)N(C)C2C1NN=c1s/c(=C\c3ccc([N+](=O)[O-])cc3)c(=O)n12 (stereo not given) | 87.3% (inactive) | 85.4% (inactive) | 68.9% (inactive) | 32% (inactive) | 77.6% (inactive) | 43.6% (inactive) | 59.9% (inactive) | 64.4% (inactive) | 56.7% (inactive) | 77.4% (inactive) | 22% (inactive) | 65.9% (inactive) | 75.1% (inactive) | 78.6% (inactive) | 77.1% (inactive) | 40.8% (inactive) | 54.7% (inactive) | 63.6% (inactive) | 51.2% (inactive) | 37.6% (inactive) |
| Clc1ncccc1Nc1ccc2nnc(-c3ccncc3)n2n1 | 93.2% (inactive) | 106% (inactive) | 102% (inactive) | 103% (inactive) | 110% (inactive) | -58.6% (active) | 102% (inactive) | 101% (inactive) | 109% (inactive) | 107% (inactive) | 66.8% (inactive) | 98.5% (inactive) | 105% (inactive) | 114% (inactive) | 93.3% (inactive) | 105% (inactive) | 99.7% (inactive) | 102% (inactive) | 98.6% (inactive) | 87.1% (inactive) |
| Clc1ccc(Oc2ccc(Nc3ncnc4onc(-c5ccccc5)c34)cc2)c(Cl)c1 | 89.4% (inactive) | 111% (inactive) | 104% (inactive) | 101% (inactive) | 102% (inactive) | 73.2% (inactive) | 91.2% (inactive) | 96.3% (inactive) | 105% (inactive) | 106% (inactive) | 78.1% (inactive) | 105% (inactive) | 99.7% (inactive) | 120% (inactive) | 102% (inactive) | 97% (inactive) | 98.8% (inactive) | 99% (inactive) | 95.6% (inactive) | 89% (inactive) |
| Clc1ccc(Nc2nnc(-c3ccc4c(c3)OCO4)o2)cc1 | 101% (inactive) | 98.9% (inactive) | 114% (inactive) | 103% (inactive) | 99.8% (inactive) | 80.9% (inactive) | 97.8% (inactive) | 97.9% (inactive) | 107% (inactive) | 98.9% (inactive) | 62.4% (inactive) | 99% (inactive) | 108% (inactive) | 130% (inactive) | 107% (inactive) | 115% (inactive) | 104% (inactive) | 100% (inactive) | 102% (inactive) | 95.8% (inactive) |
| Cc1nc2ccccc2c(/C=C/c2ccc(F)cc2)c1C(N)=O | 101% (inactive) | 110% (inactive) | 95.2% (inactive) | 108% (inactive) | 105% (inactive) | 94.3% (inactive) | 97.7% (inactive) | 99.8% (inactive) | 114% (inactive) | 105% (inactive) | 95.8% (inactive) | 105% (inactive) | 92% (inactive) | 106% (inactive) | 96.4% (inactive) | 102% (inactive) | 102% (inactive) | 99.9% (inactive) | 103% (inactive) | 108% (inactive) |
| COc1ccc(C(=O)Nc2ccc3nc(N4CCCCC4)cc(C)c3c2)cc1OC | 96.8% (inactive) | 117% (inactive) | 115% (inactive) | 51.9% (inactive) | 40.8% (inactive) | 98.3% (inactive) | 85.2% (inactive) | 85.4% (inactive) | 95.9% (inactive) | 83.9% (inactive) | -18.6% (active) | 64.8% (inactive) | 48.3% (inactive) | 92.3% (inactive) | 89.5% (inactive) | 48.6% (inactive) | 82.2% (inactive) | 102% (inactive) | 83.9% (inactive) | 31.6% (inactive) |
| COc1ccc(Cn2cc(Cn3cc(C=C4C(=O)NC(=O)NC4=O)c4ccccc43)nn2)cc1 | 62.7% (inactive) | 90.1% (inactive) | 92.4% (inactive) | 48% (inactive) | 84.5% (inactive) | 89.9% (inactive) | 112% (inactive) | 96.7% (inactive) | 108% (inactive) | 92.1% (inactive) | 50.4% (inactive) | 85.5% (inactive) | -96.3% (active) | 77.9% (inactive) | 83.3% (inactive) | 77.1% (inactive) | 88.3% (inactive) | 96.4% (inactive) | 82.4% (inactive) | 85.9% (inactive) |
| COc1cc(C(C)n2cc(-c3ccccc3)nn2)ccc1OC1CCCC1 (stereo not given) | 45.4% (inactive) | 78% (inactive) | 52.7% (inactive) | 74.1% (inactive) | 54.7% (inactive) | 51.2% (inactive) | 61.3% (inactive) | 72.7% (inactive) | 91.8% (inactive) | 85.6% (inactive) | 34% (inactive) | 63.7% (inactive) | 76% (inactive) | 83.1% (inactive) | 72% (inactive) | 47.1% (inactive) | 69.3% (inactive) | 55.4% (inactive) | 82.8% (inactive) | 62.2% (inactive) |
| O=c1c2cc(F)cc(Cl)c2sc2c(Cl)nc3ccccc3c12 | 90.5% (inactive) | 97.8% (inactive) | 89.4% (inactive) | 100% (inactive) | 99.3% (inactive) | 77% (inactive) | 111% (inactive) | 110% (inactive) | 116% (inactive) | 109% (inactive) | 110% (inactive) | 88.9% (inactive) | 84% (inactive) | 100% (inactive) | 98.5% (inactive) | 101% (inactive) | 97% (inactive) | 114% (inactive) | 99.5% (inactive) | 103% (inactive) |
| NNC(=O)CNC(=O)Nc1n[nH]c(=S)s1 | 100% (inactive) | 103% (inactive) | 100% (inactive) | 105% (inactive) | 91.7% (inactive) | 88.7% (inactive) | 105% (inactive) | 103% (inactive) | 107% (inactive) | 107% (inactive) | 90.3% (inactive) | 87% (inactive) | 112% (inactive) | 124% (inactive) | 107% (inactive) | 94% (inactive) | 109% (inactive) | 99.9% (inactive) | 93.5% (inactive) | 109% (inactive) |
| O=C(COc1cc(O)c2c(=O)cc(-c3ccccc3)oc2c1)Nc1ccccc1 | 83.7% (inactive) | 85.6% (inactive) | 101% (inactive) | 61.6% (inactive) | 89.9% (inactive) | 81.5% (inactive) | 84.6% (inactive) | 81.9% (inactive) | 108% (inactive) | 81.5% (inactive) | 95.3% (inactive) | 97.7% (inactive) | 72.9% (inactive) | 98.3% (inactive) | 91% (inactive) | 101% (inactive) | 91% (inactive) | 97.3% (inactive) | 85.4% (inactive) | 96% (inactive) |

— PubChem BioAssay (NCI)
